FLuc counter = qHTS profiling assay for firefly luciferase inhibitor/activator using purifed enzyme and Km concentrations of substrates (counterscreen for miR-21 project). purified FLuc, Km substrates, luminescence inhibition. Potency, µM (doses to about 57.5 µM), hits mostly inhibitors. actives 6.9% (n = 360,000). AID 588342, 2011; note: nearly all actives have a fitted effect of over 55% in size
Target sequence (P08659 whole entry, looked up): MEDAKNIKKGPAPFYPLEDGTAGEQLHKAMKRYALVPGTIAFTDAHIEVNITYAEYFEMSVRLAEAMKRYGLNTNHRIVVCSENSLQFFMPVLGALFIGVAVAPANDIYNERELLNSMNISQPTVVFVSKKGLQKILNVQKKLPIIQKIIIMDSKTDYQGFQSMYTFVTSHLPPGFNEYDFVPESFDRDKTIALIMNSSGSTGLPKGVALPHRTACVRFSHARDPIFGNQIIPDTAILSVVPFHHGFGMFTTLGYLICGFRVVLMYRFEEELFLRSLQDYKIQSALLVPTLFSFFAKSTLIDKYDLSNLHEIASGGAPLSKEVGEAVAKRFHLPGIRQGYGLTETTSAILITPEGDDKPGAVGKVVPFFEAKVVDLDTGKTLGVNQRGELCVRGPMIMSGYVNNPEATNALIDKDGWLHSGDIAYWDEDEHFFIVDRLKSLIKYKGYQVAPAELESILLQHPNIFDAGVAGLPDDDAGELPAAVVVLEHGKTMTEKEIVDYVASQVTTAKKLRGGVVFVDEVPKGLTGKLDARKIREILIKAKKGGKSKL
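Biochemical qHTS of compounds, final roughly 60 µM downward over six points, against 10 nM purified firefly luciferase using Km concentrations of substrates (10 uM D-luciferin, 10 uM ATP) in Tris acetate pH 7.5 buffer; luminescence output.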
Rab9 promoter act = qHTS Assay for Rab9 Promoter Activators; Huh7 Rab9 promoter-luciferase reporter, luminescence, 24 h; Potency, µM (titrated, usually from 9.22 µM), usual class: activators; actives 2.8% (n = 320,000); note: nearly all actives have a fitted effect of over 60% in size
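Luminescence from Amplite-detected luciferase (10 minutes, ambient) reports Rab9 promoter activation. Before that, stable Rab9-luciferase Huh7 cells (1500/well, reduced-serum OP-MEM I plus 10% FBS) were exposed to compound for 24 hours at 37C.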
KinaseGlo FLuc = Counterscreen for Luciferase (Kinase-Glo TM) Inhibition | Kinase-Glo luciferase, ATP luminescence, 8 min | actives 0.28% (n = 200,000) | Potency, µM (top dose mostly 38.3 µM), hits mostly inhibitors; note: nearly all actives have a fitted effect of over 60% in size
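Compound is pinned into ATP-containing buffer (10 uM ATP, imidazole pH 7.2, 7 mM MgCl2). Kinase-Glo luciferase reagent is then added. Light output is recorded following an 8-min room-temperature incubation.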
SMN2 splice up = qHTS Assay for Enhancers of SMN2 Splice Variant Expression; HEK293 SMN2-luciferase splicing reporter, luminescence, 30-36 h; Potency, µM (doses to about 46.1 µM), most hits filed as activators; actives 2.8% (n = 210,000); note: nearly all actives have a fitted effect of over 55% in size
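qHTS luciferase splicing reporter: luminescence rises when SMN2 exon 7 is included in transfected HEK293 cells. Compound exposure lasted 30-36 h at 37C, with 4.5 mM final sodium butyrate as control, followed by a ONE-Glo read.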
ELG1 genotox = qHTS screen for small molecules that induce genotoxicity in human embryonic kidney (HEK293T) cells expressing luciferase-tagged ELG1 | HEK293T ELG1-luciferase reporter, luminescence, 16 h | Potency, µM (series often up to 46 µM), hits mostly activators | actives 1.3% (n = 330,000); note: nearly all actives have a fitted effect of over 60% in size
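Quantitative HTS format in 1536-well plates. HEK293T ELG1-luciferase reporter cells receive test compound and are incubated 16 hr at 37 °C, 5% CO2; ONE-Glo added, 30 min room temperature, then luminescence read.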
NPC1 promoter act = qHTS Assay for NPC1 Promoter Activators. Huh7 NPC1 promoter luciferase reporter, 24 h. Potency, µM (highest dose often 9.22 µM), hits mostly activators. actives 2.4% (n = 320,000). AID 485313, 2010; note: nearly all actives have a fitted effect of over 60% in size
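Huh7 cells stably carrying NPC1 promoter–luciferase, plated in Opti-MEM with 10% FBS for 2 h, were exposed to compound in DMSO for 24 h at 37 °C; luciferase reagent was added for 10 min and luminescence read.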
Hits are given with their value; i = inactive; ? = inconclusive; nt = not tested or not shown; [ ] = dose if it differs, or a comment. Most compounds without a hit are left out; they make up all but 7.5% or so of the library. Calls come from the whole dose curve; as a rule, active = well fitted curve in the direction sought with a large enough effect; inconclusive = small, poorly fitted or top-dose-only effect, or another doubt; inactive = no such curve, though single readings can be large; an effect the other way counts as inactive or inconclusive.

SMILES	FLuc counter	Rab9 promoter act	KinaseGlo FLuc	SMN2 splice up	ELG1 genotox	NPC1 promoter act
CCN(CC)c1ccc(NC(=O)COC(=O)c2ccc3ccccc3n2)cc1	23.9µM	i	i	i	i	i
COc1cccc(S(=O)(=O)NC2CCN(C#N)C2)c1 (stereo unspecified)	i	i	nt	nt	i	i
CNc1ccc(/C=C2\CSc3ccccc3C2=O)cc1[N+](=O)[O-]	0.76µM	i	i	i	?	i
CCCOc1ccc(C(=O)Nc2ccc(Cl)cn2)cc1	0.849µM	0.501µM	i	?	?	0.708µM
Cc1ccccc1NC(=S)c1ccc2ccccc2n1	13µM	i	nt	nt	?	i
Cc1ccc(C2=NN(C(=O)c3ccco3)C(O)(C(F)(F)F)C2)cc1 (stereo unspecified)	19µM	i	i	nt	i	i
COc1cccc(NC(=O)CSc2nnc(-c3cc(C)n(-c4ccccc4)c3C)o2)c1	12µM	i	i	i	i	i
Cn1cnnc1SCC(=O)Nc1ccc(OC(F)F)cc1	i	i	i	i	i	i
O=C(N/N=C/c1cccc([N+](=O)[O-])c1)c1ccc(CN2CCOCC2)cc1	?	i	i	i[1.84 µM]	i	i
COc1ccc(N2CCN(C(=O)CSc3ncccc3-c3nc4ccccc4[nH]3)CC2)cc1	11µM	i	i	i	i	i
Cc1nn(C)cc1CNC(=O)Nc1ccc(Cl)c(Cl)c1	24µM	2.5µM	i	i	13µM	3.2µM
COc1cccc(C=Nc2ccc3c(c2)CCC3)c1O	2.7µM	i	nt	nt	i	i
CCOc1ccccc1-c1nc(C(N)=O)c2c(n1)n(-c1ccc3c(c1)OCO3)c(=O)n2C	i	nt	nt	nt	nt	nt
COc1ccc(C)cc1NC(=O)N(Cc1ccc(C)o1)C1CCN(C(C)=O)CC1	i	nt	nt	nt	nt	nt
COc1cccc(NC(=O)c2nnn(CCc3ccccc3)c2N)c1	15.1µM	i	i	?	?	i
CN1CCN(C(=O)c2cc3cc(F)ccc3[nH]2)CC1	i	i	nt	nt	i	i
COC(=O)c1cc(OC)c(OC)c(OC)c1[N+](=O)[O-]	i	i	nt	nt	i	i
Cc1cc(C(=O)OCC(=O)N2CCN(C(=O)c3ccco3)CC2)c(C)n1-c1ccc(F)cc1	i	i	i	i	i	i
O=C(CCN1C(=O)/C(=C\c2ccccc2)SC1=S)N1CCCCC1	?	i	nt	nt	i	i
COc1c(O)cnn(-c2ccccc2)c1=O	i	i	nt	nt	i	i
CCc1nnc(NC(=O)c2ccc(-c3ccccc3Cl)o2)s1	?	?	i	i	21µM	i
COc1ccc(OC)c2sc(N3CCN(C(=O)C(C)(C)C)CC3)nc12	13.5µM	nt	nt	nt	nt	nt
O=C(COC(=O)c1ccccc1F)c1ccc(-n2nncc2-c2ccco2)cc1	12µM	i	i	i	i	i
Oc1c(-c2cc(-c3ccco3)[nH]n2)ccc2ccccc12	?	3.2µM	i	14µM	?	3.2µM
Cc1cc(C)n(C(C)CC(=O)Nc2ccc3c(c2)OCO3)n1 (stereo unspecified)	i	i	nt	nt	i[9.26 µM]	i
SMILES	FLuc counter	Rab9 promoter act	KinaseGlo FLuc	SMN2 splice up	ELG1 genotox	NPC1 promoter act
O=C(N/N=C/c1cccc([N+](=O)[O-])c1O)c1cccs1	13µM	i	i	i	i	i
COc1ccccc1C(=O)Nc1nnc(SCC(=O)NC2CCCC2)s1	4.8µM	nt	nt	nt	2.3µM	0.63µM
CC(C)(C)C(=O)N/C(N)=N/c1nc2ccccc2o1	i	0.447µM	nt	nt	?	0.891µM
COc1ccc2c(c1)O/C(=C\c1ccco1)C2=O	0.601µM	3.98µM	nt	nt	?	4.47µM
COc1cc(C(=O)NCCOc2ccccc2)cc(OC)c1OC	i	i[1.84 µM]	nt	nt	i	i
O=C(O)CN1C(=O)/C(=C\c2cccc(OCc3ccccc3F)c2)SC1=S	21.3µM	i	nt	nt	i	i
Cc1[nH]c(C)c(S(=O)(=O)NCc2ccc(F)cc2)c1C(=O)N1CCCCC1	i	i	nt	nt	i	i
Cc1sc2ncnc(Nc3ccc(O)cc3)c2c1C	i	i	nt	nt	i	i
S=C(NCc1ccco1)N1CCN(c2ccccc2Cl)CC1	i	i	i	i	i	i
O=C(NCC1CC1)c1ccc2c3n(nc2c1)-c1ccccc1CO3	0.48µM	?	nt	nt	?	0.35µM
N/C(=N\OC(=O)C1CCCCC1)c1ccccn1	2.39µM	i	?	i	?	i
Cc1cc(C)cc(NC(=O)Cn2cc3c(n2)CCCCC3)c1	i	i	i	i	i	i
CC(C)n1nc(C(=O)OCC(=O)c2c[nH]c3ccccc23)c2ccccc2c1=O	?	i	i	i	i	i
Cc1c(C(=O)NCC2CCCO2)oc2ccc3c(c12)C(=O)CC(C)(C)O3 (stereo unspecified)	2.7µM	2.5µM	i	nt	?	?
COc1ccc(-c2cn3c(n2)sc2cc(C(=O)Nc4ccc(C)c(C)c4)ccc23)cc1	i	nt	nt	nt	nt	nt
O=C1NC[C@@H](c2ccccc2)OC(=O)[C@@H](Cc2ccc(F)cc2)CC/C=C/C[C@@H]1CC(=O)N(CCO)Cc1ccccc1	nt	nt	nt	nt	i	nt
Cc1cc(SCC(=O)c2ccc(Br)cc2)cc(C)[o+]1	nt	nt	i[7.66 µM]	i[9.22 µM]	nt	nt
C/C(=N\NC(=O)COc1ccc(C)cc1C(C)C)c1cc2ccccc2o1	3.4µM	i	i	13µM	i	i
COc1ccc(OCc2cccc(C(=O)Nc3ccc(CN4CCCCC4)cc3)c2)cc1	12µM	0.89µM	i	1.8µM	?	1.1µM
COc1ccc(-c2csc(Nc3ncccc3C)n2)cc1	5.4µM	1.6µM	?	2.2µM	?	1.8µM
O=C(NCCc1ccccn1)c1ccc2nc(Cc3ccccc3F)oc2c1	10.7µM	2µM	nt	nt	4.61µM	2.82µM
O=c1cc(-c2ccco2)oc2ccc(Cl)cc12	i	i	i	i	?	i
O=C(CCc1ccccc1)NCc1ccc2c(c1)OCO2	i	i	nt	nt	i	i
O=C(O)COc1ccc(-c2nccc(-c3ccccn3)n2)cc1	3.4µM	i	i	i	i	i

Assay outcomes from PubChem BioAssay.
